For 16 molecules, AC50 results are on record in PubChem BioAssay (EPA / NIEHS).

The term AC50 denotes the midpoint of the concentration-response curve, whichever way the signal moves.

Structures are written as SMILES. Where “and” joins values, the source holds several entries; their conditions need not be identical. Equal values may be shown once. Calls of active or inactive are those of the source. The calls were made as follows: active = hit-call score of the fitted dose curve at least 0.9, where 1 is the maximum; inactive = score below 0.9.

The subject of the assay is TTR (gene 7276). The experiment in a line: CCTE_GLTED_hTTR_0.125uM: CCTE's human Transthyretin (hTTR) Inhibition Assay, with 0.125uM TTR, Great Lakes Toxicology and Ecology Division (GLTED) Lab (AID 2284431). On the procedure: CCTE_GLTED_hTTR is a cell-free, single-readout assay designed to test the chemicals' ability to displace T4 from the human transthyretin (TTR) protein. TTR (at 0.125uM or 0.5uM) is incubated in presence of test chemical for 2 hours during which disrupting chemicals displace ANSA from the TTR protein. Results read fluorescence at 380 excitation and 475 emission.CCTE_GLTED_hTTR_0.125uM is the assay component measured from the CCTE_GLTED_hTTR assay. It is designed to make measurements of fluorescent polarization, using a form of binding reporter, as detected with Fluorescence signals by Fluorescence technology.Data from the assay component CCTE_GLTED_hTTR_0.125uM was analyzed at the assay endpoint CCTE_GLTED_hTTR_0.125uM in the positive analysis fitting direction relative to DMSO as the negative control and baseline of activity. Using a type of binding reporter, loss-of-signal activity can be used to understand a chemical's ability to displace T4 from transthyretin. To generalize the intended target to other relatable targets, this assay endpoint is annotated to the 'transporter' intended target family, where the subfamily is 'hormone carrier protein'.
Human transthyretin (TTR) assay, developed at Great Lakes Toxicology and Ecology Division (GLTED) within the EPA's Center for Computational Toxicology and Exposure (CCTE), is designed to test the chemicals' ability to displace T4 from the TTR protein. TTR (0.125uM) is incubated in presence of test chemical for 2 hours during which disrupting chemicals displace ANSA from the TTR protein. Results read fluorescence at 380 excitation and 475 emission.
For `Cc1cc(O)ccc1Cl`, the AC50 is 20.5 µM (active). Then `O=C(O)C(F)(F)C(F)(F)C(F)(F)C(F)(F)C(F)(F)C(F)(F)C(F)(F)C(F)(F)C(F)(F)F`, with 0.646 µM (active); and `CCCCCCCCCc1ccc(O)cc1`, with 3.03 µM (active). For `Oc1ccc(C(c2ccc(O)cc2)(C(F)(F)F)C(F)(F)F)cc1` the value was 2.53 µM (active); for `O=S(=O)(O)C(F)(F)C(F)(F)C(F)(F)C(F)(F)F`, 2.08 µM (active); for `CC(C)(c1ccccc1)c1ccc(O)cc1`, 0.888 µM (active). Turning to `CCC(C)(c1ccc(O)cc1)c1ccc(O)cc1`, the AC50 is 9.26 µM (active). Then `Clc1ccc(C(Cl)(Cl)Cl)cc1`, with 1.04 µM (active); and `O=C(O)C(F)(F)C(F)(F)C(F)(F)C(F)(F)C(F)(F)C(F)(F)C(F)(F)C(F)(F)F`, with 0.21 µM (active). With `NS(=O)(=O)C(F)(F)C(F)(F)C(F)(F)C(F)(F)C(F)(F)C(F)(F)C(F)(F)C(F)(F)F`, the AC50 was 0.683 µM (active). For `O=NN(c1ccccc1)c1ccccc1` the value was 14.2 µM (active). For `CCC(C)c1cc([N+](=O)[O-])cc([N+](=O)[O-])c1O` (stereo unspecified) the value was 0.0883 µM (active); for `O=S(=O)(O)C(F)(F)C(F)(F)C(F)(F)C(F)(F)C(F)(F)C(F)(F)F`, 0.0856 µM (active). For `O=C(O)C(F)(F)C(F)(F)C(F)(F)C(F)(F)C(F)(F)F` the value was 1.92 µM (active).

Take `Cc1cc(-c2ccc(N)c(C)c2)ccc1N`: the AC50 is 92.7 nM (active) and 178 nM (active).

Regarding `CC(c1ccc(O)cc1)(c1ccc(O)cc1)c1ccc(O)cc1`, the AC50 is 1.48 µM (active).
